From PubChem BioAssay (NCATS)
A number with no mark means an inactive call. Results filed as inconclusive are left out. Where a call stands in place of a potency, no number is given. Active and inactive are the calls of the source. Unless noted, calls follow the shape of the dose curve; as a rule, active = well fitted curve in the direction sought with a large enough effect; inconclusive = small, poorly fitted or top-dose-only effect, or another doubt; inactive = no such curve, though single readings can be large; an effect the other way counts as inactive or inconclusive.

Experiment: Confirmation and Secondary Assay for Modulators of Hemoglobin Beta Chain Splicing at IVS2 654 locus (AID 910);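 also: HeLa cells stably carrying EGFP split by mutant beta-globin IVS2-654 intron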
Conditions: HeLa EGFP-654 splicing reporter, GFP fluorescence, 48 h; series mostly up to 46.1 µM
Method in brief: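 HeLa cells stably expressing EGFP interrupted by β-globin IVS2-654 intron, seeded overnight in Opti-MEM/2% FCS, then treated 2 days at 37 °C. Restored splicing read as total peak GFP intensity per well by laser scanning cytometry (488 nm excitation, 500–520 nm emission); 500 nM antisense PNA as control.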
With `CCCCC(CC)CN1CN(CC(CC)CCCC)CC(C)(N)C1` (stereo not drawn) the outcome was “inactive”. For `CN1CCC(OC(c2ccccc2)c2ccccc2)CC1`, the outcome was “inactive”. For `O=C1C(CCS(=O)c2ccccc2)C(=O)N(c2ccccc2)N1c1ccccc1` (stereo not drawn), the outcome was “inactive”. In the case of `NC(=O)c1ccccc1O`, the outcome was “inactive”. For `CCN(CC)CCNc1ccc(CO)c2sc3ccccc3c(=O)c12`, the outcome was “inactive”. For `CN(C)CCOC(c1ccc(Cl)cc1)c1ccccn1` (stereo not drawn), the outcome was “inactive”. For `CCCN(CCC)S(=O)(=O)c1ccc(C(=O)O)cc1`, the outcome was “inactive”. With `CNCCc1ccccn1` the outcome was “inactive”. With `CCN(CC)CCNC(=O)COc1ccc(OC)cc1` the outcome was “inactive”. In the case of `CCN(CC)CCOC(=O)C(Cc1cccc2ccccc12)CC1CCCO1` (stereo not drawn), the outcome was “inactive”. For `O=C(O)c1ccc(S(=O)(=O)N(Cl)Cl)cc1`, the outcome was “inactive”. In the case of `CC(C(=O)O)c1cccc(Oc2ccccc2)c1` (stereo not drawn), the outcome was “inactive”. With `CCCCCCCCNC(C)C(O)c1ccc(SC(C)C)cc1` (stereo not drawn) the outcome was “inactive”. In the case of `C[N+]12CCC(CC1)C(OC(=O)C(O)(c1ccccc1)c1ccccc1)C2` (stereo not drawn), the outcome was “inactive”. In the case of `COc1ccc(-c2cc(C(F)F)nn2-c2ccc(S(N)(=O)=O)cc2)cc1F`, the outcome was “inactive”. In the case of `Cc1ccccc1OCC(O)CO` (stereo not drawn), the outcome was “inactive”. For `CCOc1ccc(NC(C)=O)cc1`, the outcome was “inactive”. For `CCOC(=O)[C@H](CCc1ccccc1)N[C@@H](C)C(=O)N1[C@H](C(=O)O)C[C@H]2CCCC[C@@H]21`, the outcome was “inactive”. For `CN(C)CCC[C@@]1(c2ccc(F)cc2)OCc2cc(C#N)ccc21`, the outcome was “inactive”. With `COc1ccc(CN(CCN(C)C)c2ncccn2)cc1` the outcome was “inactive”. With `Cc1cc(C)cc(OCC2CNC(=O)O2)c1` (stereo not drawn) the outcome was “inactive”. With `COc1ccc(C(Cl)=C(c2ccc(OC)cc2)c2ccc(OC)cc2)cc1` the outcome was “inactive”. In the case of `O=C(CCCN1CC=C(n2c(=O)[nH]c3ccccc32)CC1)c1ccc(F)cc1`, the outcome was “inactive”. For `O=C1C(O)=C(O)C(=O)C(O)=C1O`, the outcome was “inactive”. For `COc1ccc(C(=O)c2ccccc2O)c(O)c1`, the outcome was “inactive”. For `COc1cc(N)c(Cl)cc1C(=O)NC1CCN(Cc2ccccc2)CC1`, the outcome was “inactive”. With `Oc1ccc(Cl)cc1Cc1cc(Cl)ccc1O` the outcome was “inactive”. For `O=C(O)CCNC(=O)c1ccccc1`, the outcome was “inactive”. With `CCCCCN=C(N)N/N=C/c1c[nH]c2ccc(OC)cc12` the outcome was “inactive”. In the case of `CC(=O)NCCCCCC(=O)O`, the outcome was “inactive”. With `CCN(CC)CCNC(=O)c1cc(Br)c(N)cc1OC` the outcome was “inactive”. For `O=C(O)P(=O)(O)O`, the outcome was “inactive”. With `COc1ccc(C(=O)c2ccccc2)c(O)c1` the outcome was “inactive”. In the case of `CCCc1ncc(C[n+]2ccccc2C)c(N)n1`, the outcome was “inactive”.

Experiment: qHTS Assay for Identification of Small Molecule Agonists for Hypoxia Response Element Signaling Pathway (AID 914; active = well fitted activation curve with a large enough effect in the signal ratio, with a control signal flat, not every such curve was filed as active; the % refers to the signal ratio; also: potency is read from the fitted curve at half-maximal effect)
Conditions: ME-180 (cervical carcinoma) HRE-bla reporter, beta-lactamase ratio, CoCl2, 17 h; activation: active compounds read high
Method in brief: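 HRE-bla ME-180 assay for agonist-like enhancement of an EC50 CoCl2 stimulus: 17 h at 37 degrees Celsius, CCF4 for 2.5 h, ratiometric 460/530 nm signal converted to %Activity and fitted to AC50.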
With `CCCCCCCCNC(C)C(O)c1ccc(SC(C)C)cc1` (stereo not drawn) the activation was 0.942%. `CCOc1ccc(NC(C)=O)cc1` gave an activation of 2%. For `COc1ccc(C(=O)c2ccccc2O)c(O)c1`, the Potency was 5.01 µM (active).

Experiment: Cell Viability - LYMP2-001 (AID 921);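 also: cells exposed to compound for 24 h at 37 °C; nearly all actives have a fitted effect of over 70% in size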
Conditions: LYMP2-001 lymphoblastoid cell viability; series mostly up to 92.2 µM
Method in brief: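 CellTiter-Glo luminescence (intracellular ATP) after 24 hr compound exposure at 37 C, 2500 lymphoblastoid cells/well in complete medium. AC50 fitted with standard Hill equation; tetraoctylammonium bromide positive control.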
For `NC(=O)c1ccccc1O`, the outcome was “inactive”. With `CCCN(CCC)S(=O)(=O)c1ccc(C(=O)O)cc1` the outcome was “inactive”. With `O=C(O)c1ccc(S(=O)(=O)N(Cl)Cl)cc1` the outcome was “inactive”. In the case of `CCOc1ccc(NC(C)=O)cc1`, the outcome was “inactive”. With `COc1ccc(C(Cl)=C(c2ccc(OC)cc2)c2ccc(OC)cc2)cc1` the outcome was “inactive”. In the case of `Oc1ccc(Cl)cc1Cc1cc(Cl)ccc1O`, the outcome was “inactive”. With `COc1ccc(C(=O)c2ccccc2)c(O)c1` the outcome was “inactive”.

Experiment: Confirmation and Secondary Assay for Modulators of Hemoglobin Beta Chain Splicing at IVS2 705 locus (AID 930);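 also: HeLa cells stably expressing the EGFP-705 splicing reporter; GFP fluorescence per well restored by corrected splicing of the IVS2-705 intron in EGFP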
Conditions: HeLa EGFP-705 splicing reporter, GFP fluorescence, 48 h; series mostly up to 46.1 µM
Method in brief: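 HeLa IVS2-705 EGFP reporter cells, 500/well, compound 2 d at 37C; correct splicing yields fluorescent EGFP. Control: 500 nM antisense PNA. Read-out: total peak GFP intensity.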
In the case of `CCCCC(CC)CN1CN(CC(CC)CCCC)CC(C)(N)C1` (stereo not drawn), the outcome was “inactive”. For `CN1CCC(OC(c2ccccc2)c2ccccc2)CC1`, the outcome was “inactive”. In the case of `O=C1C(CCS(=O)c2ccccc2)C(=O)N(c2ccccc2)N1c1ccccc1` (stereo not drawn), the outcome was “inactive”. With `NC(=O)c1ccccc1O` the outcome was “inactive”. In the case of `CCN(CC)CCNc1ccc(CO)c2sc3ccccc3c(=O)c12`, the outcome was “inactive”. For `CN(C)CCOC(c1ccc(Cl)cc1)c1ccccn1` (stereo not drawn), the outcome was “inactive”. In the case of `CCCN(CCC)S(=O)(=O)c1ccc(C(=O)O)cc1`, the outcome was “inactive”. With `CNCCc1ccccn1` the outcome was “inactive”. With `CCN(CC)CCNC(=O)COc1ccc(OC)cc1` the outcome was “inactive”. With `CCN(CC)CCOC(=O)C(Cc1cccc2ccccc12)CC1CCCO1` (stereo not drawn) the outcome was “inactive”. In the case of `O=C(O)c1ccc(S(=O)(=O)N(Cl)Cl)cc1`, the outcome was “inactive”. For `CC(C(=O)O)c1cccc(Oc2ccccc2)c1` (stereo not drawn), the outcome was “inactive”. For `CCCCCCCCNC(C)C(O)c1ccc(SC(C)C)cc1` (stereo not drawn), the outcome was “inactive”. For `C[N+]12CCC(CC1)C(OC(=O)C(O)(c1ccccc1)c1ccccc1)C2` (stereo not drawn), the outcome was “inactive”. For `COc1ccc(-c2cc(C(F)F)nn2-c2ccc(S(N)(=O)=O)cc2)cc1F`, the outcome was “inactive”. In the case of `Cc1ccccc1OCC(O)CO` (stereo not drawn), the outcome was “inactive”. In the case of `CCOc1ccc(NC(C)=O)cc1`, the outcome was “inactive”. In the case of `CCOC(=O)[C@H](CCc1ccccc1)N[C@@H](C)C(=O)N1[C@H](C(=O)O)C[C@H]2CCCC[C@@H]21`, the outcome was “inactive”. In the case of `CN(C)CCC[C@@]1(c2ccc(F)cc2)OCc2cc(C#N)ccc21`, the outcome was “inactive”. For `COc1ccc(CN(CCN(C)C)c2ncccn2)cc1`, the outcome was “inactive”. With `Cc1cc(C)cc(OCC2CNC(=O)O2)c1` (stereo not drawn) the outcome was “inactive”. For `COc1ccc(C(Cl)=C(c2ccc(OC)cc2)c2ccc(OC)cc2)cc1`, the outcome was “inactive”. With `O=C(CCCN1CC=C(n2c(=O)[nH]c3ccccc32)CC1)c1ccc(F)cc1` the outcome was “inactive”. With `O=C1C(O)=C(O)C(=O)C(O)=C1O` the outcome was “inactive”. With `COc1ccc(C(=O)c2ccccc2O)c(O)c1` the outcome was “inactive”. For `COc1cc(N)c(Cl)cc1C(=O)NC1CCN(Cc2ccccc2)CC1`, the outcome was “inactive”. For `Oc1ccc(Cl)cc1Cc1cc(Cl)ccc1O`, the outcome was “inactive”. In the case of `O=C(O)CCNC(=O)c1ccccc1`, the outcome was “inactive”. With `CCCCCN=C(N)N/N=C/c1c[nH]c2ccc(OC)cc12` the outcome was “inactive”. In the case of `CC(=O)NCCCCCC(=O)O`, the outcome was “inactive”. For `CCN(CC)CCNC(=O)c1cc(Br)c(N)cc1OC`, the outcome was “inactive”. With `O=C(O)P(=O)(O)O` the outcome was “inactive”. For `COc1ccc(C(=O)c2ccccc2)c(O)c1`, the outcome was “inactive”. For `CCCc1ncc(C[n+]2ccccc2C)c(N)n1`, the outcome was “inactive”.
